{
  "source": "PubChem BioAssay AID1578",
  "about": "(Sanford-Burnham Center for Chemical Genomics, 2009)",
  "note": "In all, about 290,000 compounds went through this assay and about 3,000 (1%) were called active. Rule as the data show it: active = inhibition mostly above about 36% (no sharp cut-off); inactive = mostly below about 34%. The sample as a whole holds a higher share of actives than the screen did.",
  "data": [
    {"test": "inhibition of NOD1-driven NF-kB reporter – cell-based, luminescence, uHTS, primary screen (AID 1578);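 also: HEK-293T reporter cells stimulated with the NOD1 agonist gamma-tri-DAP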", "details": "NOD1-driven NF-kB luciferase reporter cells, at 4 µM, hits give high values", "values": [
      {"smiles": "O=C1C2C3C=CC(C3)C2C(=O)N1c1ccncc1", "note": "(stereo not drawn)", "inhibition": "29.4% (inactive)"},
      {"smiles": "Cc1cccc(C)c1-n1nnnc1S(=O)(=O)Cc1ccccc1Cl", "inhibition": "-16.2% (inactive)"},
      {"smiles": "NC(=O)c1ccc(Oc2ccc(Cl)cc2)c([N+](=O)[O-])c1", "inhibition": "2.7% (inactive)"},
      {"smiles": "O=C(NC1CCCN(c2ccc(C(F)(F)F)cn2)C1)c1ccncc1", "note": "(stereo not drawn)", "inhibition": "-22% (inactive)"},
      {"smiles": "CC(=O)Nc1ccc(C2=NNC(=Nc3ccc(S(=O)(=O)N4CCOCC4)cc3)SC2)cc1", "inhibition": "-12.4% (inactive)"},
      {"smiles": "Cc1c(CCO)c(=O)[nH]n1S(=O)(=O)c1ccc(F)cc1", "inhibition": "-15.6% (inactive)"},
      {"smiles": "CC(=O)c1ccc(N2CCN(S(=O)(=O)c3ccc4c5c3CC(=O)N5CC(C)S4)CC2)cc1", "note": "(stereo not drawn)", "inhibition": "-20.1% (inactive)"},
      {"smiles": "CC(C)COC(=O)c1cccc2c1-c1ccccc1/C2=N\\O", "inhibition": "14.1% (inactive)"},
      {"smiles": "COc1ccccc1N(C(=O)CCl)c1cn(C(C)=O)c2ccccc12", "inhibition": "93% (active)"},
      {"smiles": "O=C(Nc1nc2ccccc2n1CCOc1ccccc1)c1ccco1", "inhibition": "35.8% (inactive)"},
      {"smiles": "COc1ccc(-c2csc(-c3[nH]cnc3N)n2)cc1", "inhibition": "-36.1% (inactive)"},
      {"smiles": "CC(C)(C)OC(=O)N1CCOCCOCCN(C(=O)OC(C)(C)C)CCOCCOCC1", "inhibition": "4.4% (inactive)"},
      {"smiles": "O=C(CCc1nc(-c2ccc(Cl)cc2)no1)NC1CCCCC1", "inhibition": "-5.8% (inactive)"},
      {"smiles": "C/C(=N\\NC(=O)c1ccccc1O)c1ccc(Br)s1", "inhibition": "8.3% (inactive)"},
      {"smiles": "Cc1cc(C(=O)CSc2nnc(-c3ccco3)o2)c(C)n1CC1COc2ccccc2O1", "note": "(stereo not drawn)", "inhibition": "43.4% (inactive)"},
      {"smiles": "C=CCOc1ccc(Br)cc1/C=C1/SC(=Nc2ccc(C(=O)O)cc2)NC1=O", "inhibition": "40.4% (active)"},
      {"smiles": "Fc1ccc(-c2noc(-c3ccc4c(c3)CCO4)n2)cc1", "inhibition": "-17.4% (inactive)"},
      {"smiles": "CC(=O)C1=C(c2ccc(Br)cc2)C(=O)c2ccccc2C1=O", "inhibition": "98.1% (active)"},
      {"smiles": "CN(C)CCOc1cccc(Cl)c1", "inhibition": "-12.3% (inactive)"},
      {"smiles": "COc1cc(C2NC(=O)NC(C)=C2C(C)=O)ccc1O", "note": "(stereo not drawn)", "inhibition": "7.8% (inactive)"},
      {"smiles": "COc1cccc(OC)c1Nc1nc(C)nc2c1nnn2Cc1ccccc1Cl", "inhibition": "-33.1% (inactive)"},
      {"smiles": "CN(CC(=O)Nc1ccc(Cl)c(Cl)c1)C1CCCCC1", "inhibition": "-29.4% (inactive)"},
      {"smiles": "COc1ccc(COc2cc(-c3cccc(OC)c3)nc3ccc(NC(=O)c4ccccc4)cc23)cc1", "inhibition": "48.6% (inactive)"},
      {"smiles": "CCN1/C(=C\\C(C)=O)Sc2ccc(OC)cc21", "inhibition": "16.9% (inactive)"},
      {"smiles": "O=C(NCC1CCCO1)c1cccc(Oc2ccc([N+](=O)[O-])cc2)c1", "note": "(stereo not drawn)", "inhibition": "-20.6% (inactive)"},
      {"smiles": "CCC(C)[C@H](NC(=O)N1CCn2c1nc1ccccc12)C(=O)NCc1ccccc1", "note": "(stereo partly drawn)", "inhibition": "-0.4% (inactive)"},
      {"smiles": "CCc1ccc(NC(=O)CN(c2ccccc2)S(=O)(=O)N(C)C)cc1", "inhibition": "-17.6% (inactive)"},
      {"smiles": "CCCC(=O)C1=C(O)C(C(=O)OC)C(C)(C)CC1=Nc1cccc([N+](=O)[O-])c1", "note": "(stereo not drawn)", "inhibition": "-12.8% (inactive)"}
    ]}
  ]
}
